Laboratory results: PubChem BioAssay (Tox21)
Active and inactive are the calls of the source. Entries that show only a call come without a potency. Calls come from the whole dose curve; as a rule, active = well fitted curve in the direction sought with a large enough effect in the repeat runs; inconclusive = weak or mixed curves; inactive = flat fitted curve, though single readings scatter.

experiment: qHTS assay to test for compound auto fluorescence at 460 nm (blue) in HEK293 cell free culture (AID 720681); settings: cell-free medium, autofluorescence 405/460 nm (blue); series mostly up to 46 µM
In short: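 Compounds were added to cell-free DMEM with 10% FBS and fluorescence read directly. The blue channel used 405 nm excitation and 460 nm emission, with triamterene as the reference fluorophore.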

| Compound | Potency |
| --- | --- |
| CCCCCC(O)/C=C/C=O (stereo not drawn) | inactive |
| O=C(Cn1c(=O)sc2ccc(Cl)cc21)N1CCN(CCO)CC1 | inactive |
| COc1ccc2c(c1)OC(C)(C)C(c1ccccc1)C2c1ccc(OCCN2CCCC2)cc1 (stereo not drawn) | inactive |
| CCCCCCOc1ccc(C(=N)N(CCCC)CCCC)c2ccccc12 | inactive |
| C[C@H](N)C(=O)N[C@@H](C)P(=O)(O)O | inactive |
| OC[C@H]1OC([S-])[C@H](O)[C@@H](O)[C@@H]1O.[Au+] (stereo partly drawn) | inactive |
| CC[C@@H](C(=O)[C@@H](C)[C@@H](O)[C@H](C)[C@@H]1O[C@@H]([C@@H](CC)C(=O)O)CC[C@@H]1C)[C@H]1O[C@]2(C=C[C@@H](O)[C@]3(CC[C@@](C)([C@H]4CC[C@](O)(CC)[C@H](C)O4)O3)O2)[C@H](C)C[C@@H]1C | inactive |
| C=C1CC[C@H](O)CC1=C/C=C1\CCC[C@]2(C)[C@@H]([C@H](C)CCCC(C)(C)O)CC[C@@H]12 | inactive |
| O=C(COc1ccc(Cl)cc1)OCCNC12CC3CC(CC(C3)C1)C2 | inactive |
| CCOC(=O)Oc1c(OC)cc(C(=O)O[C@@H]2C[C@@H]3CN4CCc5c([nH]c6cc(OC)ccc56)[C@H]4C[C@@H]3[C@H](C(=O)OC)[C@H]2OC)cc1OC | inactive |
| Nc1nc2[nH]cc(CCc3ccc(C(=O)N[C@@H](CCC(=O)O)C(=O)O)cc3)c2c(=O)[nH]1 | inactive |
| CC(CC(c1ccccc1)c1ccccc1)NC(C)(C)C (stereo not drawn) | inactive |
| NC[C@@H]1O[C@H](O[C@H]2[C@@H](O)[C@H](O[C@@H]3[C@@H](O)[C@H](N)C[C@H](N)[C@H]3O[C@H]3O[C@H](CN)[C@@H](O)[C@H](O)[C@H]3N)O[C@@H]2CO)[C@H](N)[C@@H](O)[C@@H]1O | inactive |
